{
  "source": "PubChem BioAssay (Tox21)",
  "note": "Inconclusive results are not listed. A number with no mark means an inactive call. The call rests on the fitted dose curve; in most records, active means well fitted activation curve with a large enough effect in the repeat runs; inconclusive means weak or mixed curves; inactive means flat fitted curve, though single readings scatter. On the % scale 0 is the no-effect control and ±100 the full control effect.",
  "data": [
    {"assay": "A CellTox Green Cytotoxicity Assay to monitor cytotoxicity in HEK293 cells - 32 hour (AID 1224881); further: nearly all actives have a fitted effect of over 40% in size", "details": "CellTox Green fluorescence; series mostly up to 76.8 µM; cytotoxicity increase: at the top concentration", "text": "National Center for Advancing Translational Sciences [NCATS]\nNIH Chemical Genomics Center [NCGC]\nU.S. Environmental Protection Agency [EPA]\nNational Institutes of Environmental Health Sciences [NIEHS]\nNational Toxicology Program [NTP]\nCell-based models are critical for drug discovery. Determining the natural cytotoxic effects resulting from test compounds is an essential research activity. A CellTox Green Cytotoxicity Assay to monitor cytotoxicity in real time of continues cell culture during 40 hours of the compound treatment was used to screen Tox21 10K library compounds in Hek293 cells. CellTox Green Cytotoxicity Assay is a nonlytic, homogeneous, biofluorescent method to measure cytotoxicity in cell culture after experimental manipulation. The assay system uses a proprietary asymmetric cyanine dye that is excluded from viable cells but preferentially stains the dead cell's DNA. […] Viable cells produce no appreciable increases in fluorescence. Therefore, the fluorescence signal produced by the binding interaction with dead cell DNA is proportional to cytotoxicity.\nThe mixture of Hek293 cell suspension and reagents were dispensed at 600cells/6 ul/well in 1536-well tissue culture treated black solid bottom plates using a Multidrop dispenser. After the assay plates were incubated at a 37 C/5% CO2 incubator for 5 hours, 23 nL of compounds dissolved in DMSO, positive and negative controls was transferred to the assay plate by a pintool work station. The plates were incubated at 37 C for 40 hours. The fluorescence intensity were measured at 0h, 8h, 16h, 24h, 32h and 40h time points using ViewLux plate reader during compound treatment.", "values": [
      {"smiles": "CCN[C@@H]1C[C@H](N)[C@@H](OC2OC(CN)=CCC2N)[C@H](O)[C@H]1O[C@H]1OC[C@](C)(O)[C@H](NC)[C@H]1O", "note": "(stereo not given in full)", "cytotoxicity increase": "8.84% [at 0.29 µM]"},
      {"smiles": "CCC1C(=O)OCC1Cc1cncn1C", "note": "(stereo not given)", "cytotoxicity increase": "-10.2% [at 35.3 µM]"},
      {"smiles": "C=COCC1CCC(COC=C)CC1", "note": "(stereo not given)", "cytotoxicity increase": "-9.05%"},
      {"smiles": "COC(=O)Nc1ccc(Cl)c(Cl)c1", "cytotoxicity increase": "-14.9%"},
      {"smiles": "C1CCC2=NCCCN2CC1", "cytotoxicity increase": "-12.2%"},
      {"smiles": "CCCCCCC1CCC(=O)O1", "note": "(stereo not given)", "cytotoxicity increase": "3.51%"},
      {"smiles": "COc1cc(-c2ccc(=O)[nH]n2)ccc1OC(F)F", "cytotoxicity increase": "-4.21% [at 35.3 µM]"},
      {"smiles": "CC(COc1ccccc1)NN", "note": "(stereo not given)", "cytotoxicity increase": "-3.62% [at 35.3 µM]"},
      {"smiles": "O=C(O)CNC(=O)c1ccc(CO)o1", "cytotoxicity increase": "-0.347%"},
      {"smiles": "CC(=O)c1ccc2ccccc2c1", "cytotoxicity increase": "-0.56%"},
      {"smiles": "CCC(C(=O)NC(=O)NC(C)=O)c1ccccc1", "note": "(stereo not given)", "cytotoxicity increase": "0.489% [at 35.3 µM]"},
      {"smiles": "CN1[C@@H]2CC[C@H]1CC(OC(=O)C(O)c1ccccc1)C2", "note": "(stereo not given in full)", "cytotoxicity increase": "-9.94% [at 35.3 µM]"},
      {"smiles": "CC1OC1C1CCC2(C)OC2C1", "note": "(stereo not given)", "cytotoxicity increase": "-1.2%"},
      {"smiles": "O=S(=O)(O)c1cccc2c(S(=O)(=O)O)cccc12", "cytotoxicity increase": "27%"},
      {"smiles": "CC(=O)c1ccccc1[N+](=O)[O-]", "cytotoxicity increase": "4.73%"},
      {"smiles": "CNC(=O)Nc1ccc(Cl)c(Cl)c1", "cytotoxicity increase": "0.065%"},
      {"smiles": "COc1cc(C)nc(-n2nc(C)cc2OC)n1", "cytotoxicity increase": "1.54% [at 35.3 µM]"},
      {"smiles": "Cc1ccc(-c2ncc(Cl)cc2-c2ccc(S(C)(=O)=O)cc2)cn1", "cytotoxicity increase": "20.3% [at 35.3 µM]"},
      {"smiles": "COc1ccnc(CS(=O)c2nc3cc(OC(F)F)ccc3[nH]2)c1OC", "note": "(stereo not given)", "cytotoxicity increase": "-16.9%"},
      {"smiles": "CC(C)(N)C#N", "cytotoxicity increase": "-0.832%"},
      {"smiles": "CC1=NN(c2cccc(S(=O)(=O)O)c2)C(=O)C1", "cytotoxicity increase": "20.2%"},
      {"smiles": "CCOC(=O)C(=O)CCCCCCl", "cytotoxicity increase": "-12.3% [at 35.3 µM]"},
      {"smiles": "CN(C)CCCN(C)CCCN(C)C", "cytotoxicity increase": "-12.2%"},
      {"smiles": "COc1cccc(OC)c1C(=O)N[C@@H]1C(=O)N2[C@@H]1SC(C)(C)[C@@H]2C(=O)O", "cytotoxicity increase": "-5.07% [at 35.3 µM]"},
      {"smiles": "CCN[C@H]1C[C@H](C)S(=O)(=O)c2sc(S(N)(=O)=O)cc21", "cytotoxicity increase": "-0.317% [at 35.3 µM]"},
      {"smiles": "CC(N)C12CC3CC(CC(C3)C1)C2", "note": "(stereo not given)", "cytotoxicity increase": "-11.8% [at 35.3 µM]"},
      {"smiles": "CCOC(=O)COc1cc(-n2ncc(C(F)(F)F)c(C)c2=O)c(F)cc1Cl", "cytotoxicity increase": "-0.35%"},
      {"smiles": "O=C(O)c1cn(C2CC2)c2cc(N3CCNCC3)c(F)cc2c1=O", "cytotoxicity increase": "-1.68% [at 35.3 µM]"},
      {"smiles": "NC(N)=NCCN1CCCCCCC1", "cytotoxicity increase": "2.16% [at 0.29 µM]"},
      {"smiles": "O=C1CCCCCCCCCCCCCCO1", "cytotoxicity increase": "9.43%"},
      {"smiles": "CCCn1cc[n+](C)c1C", "cytotoxicity increase": "-9.21%"},
      {"smiles": "COc1cc2c(cc1OC)-c1cc3ccc(OC)c(OC)c3c[n+]1CC2", "cytotoxicity increase": "13.1%"},
      {"smiles": "O=C(CO)[C@@H](O)[C@H](O)[C@@H](O)CO", "cytotoxicity increase": "15.4% [at 35.3 µM]"},
      {"smiles": "COc1c(N2CCNC(C)C2)c(F)cc2c(=O)c(C(=O)O)cn(C3CC3)c12", "note": "(stereo not given)", "cytotoxicity increase": "5.38% [at 35.3 µM]"},
      {"smiles": "Cc1cc(C)c(N=Nc2c(O)c(S(=O)(=O)O)cc3cc(S(=O)(=O)O)ccc23)cc1C", "cytotoxicity increase": "10.2% [at 6.97 µM]"},
      {"smiles": "CO[C@@]1(NC(=O)C(C(=O)O)c2ccc(O)cc2)C(=O)N2C(C(=O)O)=C(CSc3nnnn3C)CO[C@@H]21", "note": "(stereo not given in full)", "cytotoxicity increase": "-17% [at 35.3 µM]"},
      {"smiles": "C[N+]1(CC2COC(c3ccccc3)(c3ccccc3)O2)CCCCC1", "note": "(stereo not given)", "cytotoxicity increase": "-8.36% [at 15.8 µM]"},
      {"smiles": "C=COC(=O)C(C)(CC)CCC(C)C", "note": "(stereo not given)", "cytotoxicity increase": "1.74%"},
      {"smiles": "C[N+]1(C)[C@@H]2CC(OC(=O)[C@H](CO)c3ccccc3)C[C@H]1[C@@H]1O[C@@H]12", "note": "(stereo not given in full)", "cytotoxicity increase": "3.36% [at 35.3 µM]"},
      {"smiles": "C[C@@H]1C[C@H]2[C@@H]3C[C@H](F)C4=CC(=O)C(Cl)=C[C@]4(C)[C@@]3(F)[C@@H](O)C[C@]2(C)[C@@]1(O)C(=O)CO", "cytotoxicity increase": "-17.9% [at 35.3 µM]"}
    ]}
  ]
}
